# Data: PubChem BioAssay (NCI)
# Compounds without any hit were thinned out: in the full panel of roughly 79,000, 15% have a hit. The source made the active and inactive calls. No stated cut-off is given here; in the data, active means growth inhibition above about 70%; inactive means the rest.
# Test: NCI Yeast Anticancer Drug Screen. Data for the mec2-1 strain (AID 157)
# Settings: S. cerevisiae mec2-1 strain, at 50.0 µM, hits give high values
# Method in brief: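 Each compound was tested on mec2-1 yeast, a strain altered in DNA damage repair or cell cycle control. Growth inhibition is reported relative to vehicle.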
row,SMILES,growth inhibition
1,COc1ccc(C(O)C2CCCN(C)S2(=O)=O)cc1 (configuration not stated),21.9% (inactive)
2,Clc1ccc([I+]c2ccc(Cl)cc2)cc1,95.5% (active)
3,CCCCCCCCCCCCCCCc1c(NC(C)(CC(C)(C)O)[P+](=O)O)c(=O)n(C)n1C (configuration not stated),-31.1% (inactive)
4,CC(C)Nc1ncnc2c1cnn2-c1ccccc1,-17.1% (inactive)
5,CC(C)(C)c1cc(CCC(=O)Nc2ccc(Cl)cc2)[nH]c(=S)n1,-16.1% (inactive)
6,COC(=O)c1c2c(cc3c1CC1(C3)Cc3ccc4c(c3C1=O)CCC4)CCC2 (configuration not stated),14.4% (inactive)
7,O=Cc1ccccc1CCn1c(=O)c2cc3c(=O)n(CCc4ccccc4C=O)c(=O)c3cc2c1=O,18.9% (inactive)
8,NC(N)=N/N=C(\c1ccc(Cl)cc1)C1CC1,-5.05% (inactive)
9,Cc1ccc(CSCc2c(CSCc3ccc(C)cc3)c(CSCc3ccc(C)cc3)c(CSCc3ccc(C)cc3)c(CSCc3ccc(C)cc3)c2CSCc2ccc(C)cc2)cc1,0.9% (inactive)
10,NC(C(=O)O)c1ccccc1 (configuration not stated),-23.4% (inactive)
11,[Mn+2].[Mn+2].c1ccc2c(c1)-c1nc-2nc2[n-]c(nc3nc(nc4[n-]c(n1)c1ccccc41)-c1ccccc1-3)c1cc3c4nc5nc(nc6[n-]c(nc7nc(nc([n-]4)c3cc21)-c1ccccc1-7)c1ccccc61)-c1ccccc1-5,-0.9% (inactive)
12,Cn1c(=O)c2c(nc(C[N+]3([O-])CCOCC3)n2C)n(C)c1=O,-34.9% (inactive)
13,O=C(c1ccccc1)c1ccncc1,-4.4% (inactive)
14,CCOC(=O)c1[nH]cnc1N,11.1% (inactive)
15,COc1ccccc1C(=O)NO,-27.2% (inactive)
16,CCCC1OCC(O)C(C(O)C(=O)CN(Cc2ccccc2)Cc2ccccc2)O1 (configuration not stated),1.35% (inactive)
17,CCOC(=O)c1c(N)[nH]c(SSc2[nH]c(N)c(C(=O)OCC)c2C(=O)OCC)c1C(=O)OCC,3.85% (inactive)
18,O=C(O)Cc1cccc2c(=O)cc(Cc3ccccc3)oc12,-16.6% (inactive)
19,COc1cc([N+](=O)[O-])ccc1C(=O)NC(CCC(=O)O)C(=O)O (configuration not stated),-19.9% (inactive)
20,CCCCCOc1ccc2ccccc2c1,-27.8% (inactive)
21,OCC(O)CNc1ncnc2ccccc12 (configuration not stated),-11.8% (inactive)
22,Oc1cc(N2CCCC2)ccc1/C=N/N1C(=S)N(c2ccccc2)C(=Nc2ccccc2)C1=Nc1ccccc1,-31.8% (inactive)

# Test: NCI Yeast Anticancer Drug Screen. Data for the sgs1 mgt1 strain (AID 161);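 further: 0% = growth of cultures given vehicle only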
# Settings: S. cerevisiae sgs1 mgt1 strain, at 50.0 µM, hits give high values
# Method in brief: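 Mutant yeast exposed to compound; growth scored against vehicle-only wells.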
row,SMILES,growth inhibition
1,O=C1CSC(c2cccc(O)c2)N1c1nncs1 (configuration not stated),21.9% (inactive)
2,CCCCCCCCCC1CC(=O)OC23CCCC(=O)C12O3 (configuration not stated),9.2% (inactive)
3,CC(C)NCC(O)COc1c2ccccc2nc2ccccc12 (configuration not stated),-24.2% (inactive)
4,CCCOc1ccc(C(=O)C(C(c2ccccc2)N2CCOCC2)N2CCOCC2)cc1 (configuration not stated),21% (inactive)
5,O=S(=O)(OI(O)CC(F)(F)F)C(F)(F)F,-0.65% (inactive)
6,Nc1ncnc2c1ncn2C1CCC(CP(=O)(O)O)C1 (configuration not stated),-23.4% (inactive)
7,O=C(CC(C(=O)c1cccs1)c1cccs1)c1ccsc1 (configuration not stated),10.6% (inactive)
8,O=C(C[n+]1ccccc1CCCO)c1ccc(F)cc1,4.6% (inactive)
9,CCOC(=O)NCC(C)(C)N(C(=O)OCC)c1ccccc1,-15.7% (inactive)
10,O=C(/C=C/c1cccc2ccccc12)c1ccccc1Cl,7.65% (inactive)
11,O=C1NC(=O)C(Cc2ccco2)N1 (configuration not stated),-7.85% (inactive)
12,N=C1N=Nc2nc(C(C(=O)c3cccc(O)c3)c3nc4n(c3O)C(=N)N=N4)c(O)n21 (configuration not stated),-8.9% (inactive)
13,CCOC(=O)\C(C#N)=C/C=C(C)/C(C)=C/Nc1ccc([N+](=O)[O-])cc1[N+](=O)[O-],-18.4% (inactive)
14,C[C@]1(CO)CCC[C@@]2(C)C1CC[C@H]1CC3C[C@]12CC[C@]3(C)O (some centres not stated),41.2% (inactive)
15,CC(=O)Nc1c(Cl)cccc1[N+](=O)[O-],-4.75% (inactive)
16,CCOC(=O)C1C/C(C)=C(/C)SCCCS1 (configuration not stated),-5.5% (inactive)
17,NC(=O)c1cc(Cl)ccc1O,18.4% (inactive)
18,O=c1[nH]c(NCc2ccc(Cl)cc2)nc2nc[nH]c12,-19.5% (inactive)
19,COc1ccc(C(O)C2CCCN(C)S2(=O)=O)cc1 (configuration not stated),2.75% (inactive)
20,Clc1ccc([I+]c2ccc(Cl)cc2)cc1,97.5% (active)

row,SMILES,growth inhibition
1,CCCCCCCCCCCCCCCc1c(NC(C)(CC(C)(C)O)[P+](=O)O)c(=O)n(C)n1C (configuration not stated),-30.9% (inactive)
2,CC(C)Nc1ncnc2c1cnn2-c1ccccc1,0.65% (inactive)
3,CC(C)(C)c1cc(CCC(=O)Nc2ccc(Cl)cc2)[nH]c(=S)n1,0.4% (inactive)
4,COC(=O)c1c2c(cc3c1CC1(C3)Cc3ccc4c(c3C1=O)CCC4)CCC2 (configuration not stated),-7.35% (inactive)
5,O=Cc1ccccc1CCn1c(=O)c2cc3c(=O)n(CCc4ccccc4C=O)c(=O)c3cc2c1=O,11.8% (inactive)
6,NC(N)=N/N=C(\c1ccc(Cl)cc1)C1CC1,-11.9% (inactive)
7,Cc1ccc(CSCc2c(CSCc3ccc(C)cc3)c(CSCc3ccc(C)cc3)c(CSCc3ccc(C)cc3)c(CSCc3ccc(C)cc3)c2CSCc2ccc(C)cc2)cc1,5.8% (inactive)
8,NC(C(=O)O)c1ccccc1 (configuration not stated),-3.85% (inactive)
9,[Mn+2].[Mn+2].c1ccc2c(c1)-c1nc-2nc2[n-]c(nc3nc(nc4[n-]c(n1)c1ccccc41)-c1ccccc1-3)c1cc3c4nc5nc(nc6[n-]c(nc7nc(nc([n-]4)c3cc21)-c1ccccc1-7)c1ccccc61)-c1ccccc1-5,-8.75% (inactive)
10,Cn1c(=O)c2c(nc(C[N+]3([O-])CCOCC3)n2C)n(C)c1=O,-27.9% (inactive)
11,O=C(c1ccccc1)c1ccncc1,-27.2% (inactive)
12,CCOC(=O)c1[nH]cnc1N,-2.55% (inactive)
13,COc1ccccc1C(=O)NO,-22.9% (inactive)
14,CCCC1OCC(O)C(C(O)C(=O)CN(Cc2ccccc2)Cc2ccccc2)O1 (configuration not stated),1.55% (inactive)
15,CCOC(=O)c1c(N)[nH]c(SSc2[nH]c(N)c(C(=O)OCC)c2C(=O)OCC)c1C(=O)OCC,30.3% (inactive)
16,O=C(O)Cc1cccc2c(=O)cc(Cc3ccccc3)oc12,-11.5% (inactive)
17,COc1cc([N+](=O)[O-])ccc1C(=O)NC(CCC(=O)O)C(=O)O (configuration not stated),19.1% (inactive)
18,CCCCCOc1ccc2ccccc2c1,-18.6% (inactive)
19,OCC(O)CNc1ncnc2ccccc12 (configuration not stated),3.4% (inactive)
20,Oc1cc(N2CCCC2)ccc1/C=N/N1C(=S)N(c2ccccc2)C(=Nc2ccccc2)C1=Nc1ccccc1,-1.3% (inactive)
